In PubChem BioAssay (NCATS):
Inconclusive results are not listed. Active and inactive are the calls of the source. Calls come from the whole dose curve; as a rule, active = well fitted curve in the direction sought with a large enough effect; inconclusive = small, poorly fitted or top-dose-only effect, or another doubt; inactive = no such curve, though single readings can be large; an effect the other way counts as inactive or inconclusive.

Legend:
[1] = qHTS of pediatric cancer cell lines to identify multiple opportunities for drug repurposing: Primary screen for TC32 cells (AID 1347089); settings: TC32 Ewing sarcoma viability, CellTiter-Glo luminescence, 48 h; series mostly up to 45.8 µM; note: nearly all actives have a fitted effect of over 60% in size
Summary of the method: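 Luminescent ATP read-out (CellTiter-Glo) of metabolically active TC32 cells after 48 h exposure. Concentration-response curves came from 11-point (MIPE, 0.78 nM–46 µM) or 8-point (NPC, 0.59 nM–46 µM) primary titrations; follow-up used 11 points.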

[2] = qHTS of pediatric cancer cell lines to identify multiple opportunities for drug repurposing: Primary screen for DAOY cells (AID 1347090); settings: DAOY medulloblastoma viability, CellTiter-Glo luminescence, 48 h; series mostly up to 46 µM; note: nearly all actives have a fitted effect of over 55% in size
Summary of the method: (§1)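 Eight- or eleven-point concentration series, 48 h treatment at 37 degrees C in growth media; readout CellTiter-Glo luminescence. Potency and efficacy were taken from the concentration-response curves.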

[3] = qHTS of pediatric cancer cell lines to identify multiple opportunities for drug repurposing: Primary screen for SJ-GBM2 cells (AID 1347091); settings: SJ-GBM2 viability, CellTiter-Glo luminescence, 48 h; series mostly up to 46 µM
Summary of the method: as §1

[4] = qHTS of pediatric cancer cell lines to identify multiple opportunities for drug repurposing: Primary screen for A673 cells (AID 1347092); settings: A673 Ewing sarcoma viability, CellTiter-Glo ATP luminescence, 48 h; series mostly up to 46 µM; note: nearly all actives have a fitted effect of over 45% in size
Summary of the method: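 Cell viability of A673 measured by CellTiter-Glo ATP luminescence after 48 hours compound exposure. Dilution series spanned 0.78 nM to 46 µM (MIPE, 11-point) or 0.59 nM to 46 µM (NPC, 8-point); bortezomib 2.3 uM positive control.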

[5] = qHTS of pediatric cancer cell lines to identify multiple opportunities for drug repurposing: Primary screen for SK-N-MC cells (AID 1347093); settings: SK-N-MC viability, CellTiter-Glo luminescence, 48 h; series mostly up to 46 µM; note: potency is the fitted concentration of half-maximal effect
Summary of the method: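 Metabolically active cells were quantified by ATP-dependent luminescence (CellTiter-Glo, 15 min at room temperature) following 48 h treatment. Cells had been plated at 500-1,000 per well and settled for 5 h beforehand.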

[6] = qHTS of pediatric cancer cell lines to identify multiple opportunities for drug repurposing: Primary screen for BT-37 cells (AID 1347094); settings: BT-37 viability, CellTiter-Glo luminescence, 48 h; series mostly up to 57.3 µM
Summary of the method: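 Plated cells (500-1,000 per well, growth media) were allowed to settle for 5 hours, treated with compound dilutions for 48 hours, then lysed with CellTiter-Glo for 15 min at room temperature before luminescence reading.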

Measured: Potency

C[C@H]1NCc2cc(-c3ccc4c(=O)c(C(=O)O)cn(C5CC5)c4c3OC(F)F)ccc21
inactive: [1] | [2] | [3] | [4] | [5] | [6]

CC(C)C(=O)Nc1cccc(C2CN3CCSC3=N2)c1 (stereo not given)
inactive: [1] | [2] | [3] | [4] | [5] | [6]

CN(C(=O)C(Cl)Cl)c1ccc(OC(=O)c2ccco2)cc1
inactive: [1] | [2] | [3] | [4] | [5] | [6]

CC1(C)O[C@@H]2C[C@H]3[C@@H]4CCC5=CC(=O)C=C[C@]5(C)[C@@]4(F)[C@@H](O)C[C@]3(C)[C@]2(C(=O)CO)O1
inactive: [1] | [2] | [3] | [4] | [5] | [6]

CC(NC(CCc1ccccc1)C(=O)O)C(=O)N1C(=O)N(C)CC1C(=O)O (stereo not given)
inactive: [1] | [2] | [3] | [4] | [5]

N#CC1(c2ccc(F)cc2)CCC(=O)CC1
inactive: [1] | [2] | [3] | [4] | [5] | [6]

O=C(OCC(COC(=O)c1cccnc1)(COC(=O)c1cccnc1)COC(=O)c1cccnc1)c1cccnc1
inactive: [1] | [2] | [3] | [4] | [5] | [6]

CCN1C(=O)c2ccccc2C1Nc1ccc(OCCN2CCCCC2)cc1 (stereo not given)
inactive: [1] | [2] | [3] | [4] | [5] | [6]

O=C(C1CCCCC1)N1CC(=O)N2CCCc3ccccc3C2C1 (stereo not given)
inactive: [1] | [2] | [3] | [4] | [5] | [6]

CCCCCOc1ccc(C2SC(=O)NC2=O)cc1OCC (stereo not given)
inactive: [1] | [2] | [3] | [4] | [5]

CC(C)C[C@@H]1[C@H](c2ccccc2)OC(=O)N1CCCN1CCCCCC1
inactive: [1] | [2] | [3] | [4] | [5] | [6]

CN=C(N)NC(=O)Nc1c(C)cccc1C
inactive: [1] | [2] | [3] | [4] | [5]

O=C1CC2(CCCC2)CC(=O)N1CCNCC1COc2ccccc2O1 (stereo not given)
inactive: [1] | [2] | [3] | [4] | [5] | [6]

O=C1c2ccccc2CCc2ccccc21
inactive: [1] | [2] | [3] | [4] | [5] | [6]

CN(C)[C@@H]1C(=O)C(C(N)=O)=C(O)[C@@]2(O)C(=O)C3=C(O)c4c(O)cccc4C[C@H]3C[C@@H]12
inactive: [1] | [2] | [3] | [4] | [5]

O=C1CCCc2c(O)cccc21
inactive: [1] | [2] | [3] | [4] | [5] | [6]

C=CC[N+]1([C@H]2C[C@H]3[C@@H]4CC[C@H]5C[C@H](OC(C)=O)[C@@H](N6CCCCC6)C[C@]5(C)[C@H]4CC[C@]3(C)[C@H]2OC(=O)CC)CCCCC1
inactive: [1] | [2] | [3] | [4] | [5]

Cc1c(F)cc2c(=O)c(C(=O)O)cn3c2c1CCC3C (stereo not given)
inactive: [1] | [2] | [3] | [4] | [5] | [6]

Cc1[nH]cnc1-c1ccc(Cl)cc1
inactive: [1] | [2] | [3] | [4] | [5]

CN1C(=O)c2ccccc2C1=O
inactive: [1] | [2] | [3] | [4] | [5]

O=C(O)/C=C(\CC(=O)O)C(=O)O
inactive: [1] | [2] | [3] | [4] | [5]

Nc1ncnc2c1ncn2Cc1c(F)cccc1Cl
inactive: [1] | [2] | [3] | [4] | [5] | [6]

O=C(O)CNC(=O)CNC(=O)CNC(=O)CSC(=O)c1ccccc1
inactive: [1] | [2] | [3] | [4] | [5] | [6]

CC(=O)Nc1c(I)c(NC(C)=O)c(I)c(C(=O)O)c1I
inactive: [1] | [2] | [3] | [4] | [5] | [6]

Cc1cccc(C)c1NC(=O)c1ccc(N)cc1
inactive: [1] | [2] | [3] | [4] | [5] | [6]

O=C(O)CCC(=O)OC[C@@H](NC(=O)C(Cl)Cl)[C@H](O)c1ccc([N+](=O)[O-])cc1
inactive: [1] | [2] | [3] | [4] | [5]

OCCc1ccccc1
inactive: [1] | [2] | [3] | [4] | [5] | [6]

CO/N=C(/C(=O)N[C@@H]1C(=O)N2C(C(=O)OCOC(=O)C(C)(C)C)=C(C)CS[C@H]12)c1csc(N)n1
inactive: [1] | [2] | [3] | [4] | [6]
active: [5] 26.6 µM

CC(C)(C)c1ccc(C(=O)CCCCl)cc1
inactive: [1] | [2] | [3] | [4] | [5]

CNC(=O)c1cnn(-c2nc(N)c3ncn([C@@H]4O[C@H](CO)[C@@H](O)[C@H]4O)c3n2)c1
inactive: [1] | [2] | [3] | [4] | [5] | [6]

CC(=O)N[C@@H](CCC(N)=O)C(=O)O
inactive: [1] | [2] | [3] | [4] | [5]
